29 compounds from ChEMBL document CHEMBL3988442, “University of Dundee, Small-Polar-MMV Screening Library” (2021) can be followed below.

Screen size: about 53,000 compounds; about 900 (1.7%) showed an effect of 50% or more. The sample holds strong results, similar compounds and a random draw of the others, so the mix is not that of the screen.

The assay deals with Mycobacterium tuberculosis. Nature of the assay: Cornell - Phenotypic assay to identify agents that inhibit growth of Mycobacterium tuberculosis. In kind it is functional. Also noted: scale not given: direction of the effect not stated beside the values. The note with it: 10 mM as filed; unlikely as a test dose.
In the case of `Cc1cnn(CC2CN(CCc3cccs3)CCO2)c1` (centres undefined), the “Percent Effect” value amounted to 13.16%.
As to `COc1ccc(CN2CCC(CO)(Cc3ccc(Cl)cc3)CC2)c(O)c1`, the “Percent Effect” value is on record as 23.78%.
As for `Cc1nn(CCCNC(=O)C2CCN(S(C)(=O)=O)CC2)cc1Br`, the figure is 34.63%.
As for `CC1c2ccc(F)cc2CCN1C(=O)c1[nH]c(=O)[nH]c(=O)c1N` (centres undefined), the figure is 102.4%; as for `COCc1nc(C(=O)N2CCCC(n3nc(C)cc3C)C2)cs1` (centres undefined), -24.43%.
For the compound `Cn1c(CCN2CCN(c3ccc(O)cc3)CC2)nc2ccccc21`, the “Percent Effect” value was determined as 103.8%.
As for `Cc1ccc(N2CCCN(C(=O)c3n[nH]c4c3CCC4)CC2)nn1`, the figure is 19.39%; as for `CCCN(CCC)c1ncc(S(=O)(=O)c2ccc(OC)cc2)c(N)n1`, 26.01%; as for `O=S(=O)(c1ccccc1)N1CCC2(CCCN2Cc2cccc(F)c2)C1` (centres undefined), 5.302%.
As for `O[C@@H]1CN(c2nc3ccccc3o2)CC[C@H]1c1ccc2c(c1)OCO2`, the figure is 1.12%; as for `C[S+]([O-])c1nncn1CC(=O)c1ccc(Cl)c(Cl)c1` (centres undefined), 51.67%.
As for `CN(Cc1cc2cc(F)ccc2[nH]1)C(=O)C1CC(=O)N(C(C)(C)C)C1` (centres undefined), the figure is 23.39%.
Regarding `O=C(N1CCCC1)N1C[C@@H](OCc2cccnc2)[C@H]2OCCC[C@H]21.O=C(O)C(F)(F)F`, the “Percent Effect” value was 12.95%.
As for `CCn1cc(NC(=O)CN2CCC(Oc3ccc(F)cc3)CC2)c(C)n1.Cl`, the figure is 59.25%; as for `CCSc1cc(C(=O)NCCc2nnc(-c3ccco3)[nH]2)ccn1`, -11.72%; as for `O=S(=O)(c1cccnc1)N1CCCCC1CCN1CCOCC1` (centres undefined), -15.47%.
Take `CCOCCN1CCN(CCc2nc3ccccc3c(=O)[nH]2)CC1`: the “Percent Effect” value is recorded as 106.8%.
Consider `CCOc1ccc(NC(=O)c2[nH]c(C)cc2C)cc1CO`, for which the “Percent Effect” value is on record as 102.6%.
As for `CN(Cc1ccco1)[C@@H]1CN(C(=O)C2CCOCC2)C[C@@H]2CCCO[C@@H]21.O=C(O)C(F)(F)F`, the figure is -2.901%; as for `CS(=O)(=O)CCSCc1cc(F)cc2cccnc12`, -6.961%.
As for `O=C(c1ccccc1F)N1CC[C@@H]2CN(c3ncccn3)CCO[C@@H]2C1`, the figure is 12.82%.
On to `Cc1noc(C)c1S(=O)(=O)NCC(O)c1ccc2c(c1)CCO2` (centres undefined), for which the “Percent Effect” value is -26.48%.
As for `COc1cc(NCc2cccnc2)c(-c2nn[nH]n2)cc1OC`, the figure is -25.93%; as for `COC(=O)c1ccc(N2CCC(c3ccccc3)CC2)nn1`, 26.44%.
As for `CC(=O)N1CCN(c2cnccn2)CC(CO)C1` (centres undefined), the figure is 10.91%.
With `COCCNC(=O)c1ccccc1-n1cc(CN)cn1`, the “Percent Effect” value amounted to -18.17%.
For `COCC(=O)N1CCN(S(=O)(=O)c2cccs2)[C@H]2CS(=O)(=O)C[C@H]21`, the “Percent Effect” value stood at 5.268%.
In the case of `Cc1ncc(C(=O)OCC2CCN(c3ccccc3)C2)s1` (centres undefined), the “Percent Effect” value is reported as -13.58%.
As for `COc1ccc(-c2nc(CN3CCCC(OC)C3)c(C)o2)c(F)c1` (centres undefined), the figure is 56.05%.
